Results filed as inconclusive are left out. A call without a number means that no potency is given here. Calls of active or inactive are those of the source. Calls come from the whole dose curve; as a rule, active = well fitted inhibition curve with a large enough effect; inconclusive = small, poorly fitted or top-dose-only effect; inactive = no such curve, though single readings can be large or run the other way.
Test: Counterscreen qHTS for Identification of Calcium Integrin Binding Protein 1 (CIB1) Competitor
Details: series mostly up to 114 µM
In short: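 Counterscreen FP assay: CIB1-GST 1 uM in 5 mM HEPES pH 7.4, 125 mM NaCl, 5 mM CaCl2, 0.01% Tween20, with compounds up to 114 uM for 15 min, then 100 nM FITC-labelled scrambled peptide, 15 min, polarization read ex 480/em 540.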
Potency is the fitted concentration of half-maximal effect.

Structure (SMILES) | Potency
Cc1ccc(S(=O)(=O)Nc2cnccc2C(=O)Nc2nc3ccccc3s2)cc1 | inactive
Cc1ccc(S(=O)(=O)Nc2cnccc2C(=O)Nc2ccc(-c3nn[nH]n3)cc2)cc1 | inactive
CCc1ccc(C=C2SC(=S)NC2=O)cc1 | inactive
CCOc1ccc(CCNC(C)=O)cc1OCC | inactive
Cc1cc(NS(=O)(=O)c2ccc(NC(=O)Cc3ccc(F)c(Cl)c3)cc2)no1 | inactive
O=C1c2ccccc2C(=O)c2c1ccc(O)c2O | 22.4 µM (active)
Cc1ccc(S(=O)(=O)Nc2cnccc2C(=O)Nc2nc(-c3ccc(Cl)cc3)cs2)cc1 | inactive
CC(C)(C)c1ccc(SC2=NS(=O)(=O)c3ccccc32)cc1 | inactive
CN1CCc2cccc3c2[C@H]1Cc1ccc(O)c(O)c1-3 | inactive
O=c1c2ccccc2nc2sc(NS(=O)(=O)c3ccc4c(c3)CCC4)nn12 | inactive
COC(=O)c1cc(Cl)ccc1NS(=O)(=O)C(F)(F)F | inactive
O=c1[nH]nc(Sc2ncc([N+](=O)[O-])s2)n1-c1ccc2c(c1)OCCO2 | inactive
O=C(Nc1ccc(S(=O)(=O)N2CCOCC2)cc1)c1cc(Cl)ccc1NS(=O)(=O)c1ccc(Cl)s1 | inactive

— PubChem BioAssay AID1508619 (National Center for Advancing Translational Sciences (NCATS), 2020)
